# Laboratory results published in PubChem BioAssay (NCI).
# About 83,000 compounds went through this panel and 20% of them were active in at least one assay; those are over-represented in the sample as a whole.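 The test compound was applied at a single concentration to cells in 96-well plates for 48 hours, and percent growth was recorded.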 A number with no mark means an inactive call. Activity calls are given as the source filed them. Rule for the calls: active = growth percent below 10; inactive = the rest.
# What was measured:
# Test in all cases: NCI-60 one-dose screen, 48 h (100 = growth as untreated, 0 = no growth, -100 = all killed)
# Settings in all cases: 10 µM
# [1] = system: 786-0 renal
# [2] = system: MALME-3M melanoma
# [3] = system: SF-268 CNS
# [4] = system: SF-295 CNS
# [5] = system: UACC-257 melanoma
# [6] = system: PC-3 prostate
# [7] = system: UACC-62 melanoma
# [8] = system: SK-MEL-28 melanoma
# [9] = system: SK-MEL-2 melanoma
# [10] = system: EKVX NSCLC
# [11] = system: SN12C renal
# [12] = system: UO-31 renal
# [13] = system: TK-10 renal
# [14] = system: ACHN renal
# [15] = system: CAKI-1 renal
# [16] = system: A498 renal
# [17] = system: OVCAR-8 ovarian
# [18] = system: OVCAR-5 ovarian
# [19] = system: IGROV1 ovarian
# [20] = system: OVCAR-3 ovarian
Compound,growth [1] [%],growth [2],growth [3] [%],growth [4],growth [5],growth [6],growth [7],growth [8] [%],growth [9],growth [10],growth [11] [%],growth [12],growth [13] [%],growth [14] [%],growth [15],growth [16],growth [17] [%],growth [18] [%],growth [19] [%],growth [20] [%]
CC1(C)CC(=O)C2=C(C1)N(Cc1ccc(C(=O)O)cc1)C1=C(C(=O)CC(C)(C)C1)C2c1ccc(Cl)cc1,95.5,105%,106,99.4%,101%,109%,89.9%,119,97.6%,97.5%,103,81.6%,92.2,116,90.5%,95.8%,105,106,107,112
COc1ccc(C(=O)COc2ccc(NC(=O)Nc3ccc(Cl)c(C(F)(F)F)c3)cc2)cc1,25.2,31.3%,37.9,5.9% (active),11.8%,8.96% (active),7.25% (active),40.1,-6.77% (active),10.3%,40.9,33.3%,46.8,17.9,27.2%,60.8%,22.5,67.7,49.9,28.3
Cc1ccc2c(c1)C(=O)/C(=C/c1ccc([N+](=O)[O-])cc1)S2,101,97.8%,96.4,98.2%,101%,94.5%,73.2%,109,101%,91.6%,93.4,58.2%,135,102,61.9%,114%,105,82.9,63.8,103
O=C(CC(=O)Nc1ccc(Oc2ncnc3scc(Nc4n[nH]c(=S)s4)c23)cc1)Nc1ccc(Br)cc1,109,105%,98.7,112%,104%,99.9%,82.2%,110,98.8%,101%,106,85.1%,146,106,88.8%,121%,102,106,106,105
Cn1cc(-c2nnc(N)nc2-c2c[nH]c3ccccc23)c2cc(Br)cnc21,40.1,45.9%,57.4,37.2%,73%,45.7%,24.3%,49.2,46.2%,46.6%,56.1,24.7%,61.4,39.7,24.3%,81.9%,62,94.3,35.6,65.1
COc1ccc(C2c3sc4ccc(C)cc4c3Oc3nc[nH]c(=O)c32)cc1 (stereo not given),103,84.8%,89.7,107%,88.2%,74.9%,59.2%,80.9,68.8%,92.7%,91.7,64.5%,137,106,60%,119%,98.1,113,83.6,89
O=C(Nc1ccc(OCc2ccc(Cl)cc2)cc1)Nc1ccc(Cl)c(C(F)(F)F)c1,17.2,-16.6% (active),43.3,-12.8% (active),-6.05% (active),-7.44% (active),16.8%,35.6,-30% (active),2.59% (active),18.2,6.65% (active),18.5,11.2,1.19% (active),-12.4% (active),13.5,53.3,47.6,29.3
O=C(CC(=O)Nc1ccc(Oc2ncnc3scc(Nc4n[nH]c(=S)s4)c23)cc1)Nc1ccc(Cl)cc1,101,109%,85,99.6%,104%,74%,53.6%,101,98.3%,75.6%,88.1,47%,137,77.4,62.9%,108%,93.5,79,62.2,82.7
Cn1cc(/C=C(/SS/C(=C/c2cn(C)c3cccc(C(=O)O)c23)C(=O)O)C(=O)O)c2c(C(=O)O)cccc21,104,97.9%,101,105%,104%,97.2%,92.3%,98.3,106%,98.2%,99,88.1%,93,110,87.9%,109%,103,105,113,109
